Numbering of substitutions follows the chain as printed.

Holding throughout (assay): PBM; 200 nM protein, PBS
Common to all, as to conditions: dsDNA, one strand shown

Assay [1] has as its target T1, PAX4 (Homo sapiens, UniProt O43316 9-242).
T1 sequence: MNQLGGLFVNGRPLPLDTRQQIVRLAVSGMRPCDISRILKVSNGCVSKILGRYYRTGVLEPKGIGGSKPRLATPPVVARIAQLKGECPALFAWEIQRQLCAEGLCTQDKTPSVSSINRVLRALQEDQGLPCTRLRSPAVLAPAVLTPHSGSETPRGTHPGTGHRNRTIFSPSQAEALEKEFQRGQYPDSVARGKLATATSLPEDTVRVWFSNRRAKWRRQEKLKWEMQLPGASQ

In assay [2] the target is T2, PAX4 (Homo sapiens, UniProt O43316 9-242, F177V).
T2 sequence: T1 sequence with F169V

The target of assay [3] is T3, SIX6 (Homo sapiens, UniProt O95475 114-200, T165P).
T3 sequence: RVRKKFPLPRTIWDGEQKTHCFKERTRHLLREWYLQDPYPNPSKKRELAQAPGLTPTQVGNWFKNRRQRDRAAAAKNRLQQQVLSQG

The next assay has as its target T4, VENTX (Homo sapiens, UniProt O95231 78-163, Y115F).
T4 sequence: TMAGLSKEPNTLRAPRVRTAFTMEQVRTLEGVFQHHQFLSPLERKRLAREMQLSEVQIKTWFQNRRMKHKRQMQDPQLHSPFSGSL

For assay [4], the target named is HOXA2 (Homo sapiens, UniProt O43364 129-215, R185T).
A further assay concerns the target MSX2 (Homo sapiens, UniProt P35548 130-214, R199I).
Assay [5] concerns the target HOXA2 (Homo sapiens, UniProt O43364 129-215, R185K).
The target in assay [6] is HOXB6 (Homo sapiens, UniProt P17509 132-218, K202E).
For another assay, the target named is HOXA4 (Homo sapiens, UniProt Q00056 201-287, R217L).
The target of assay [7] is HOXB6 (Homo sapiens, UniProt P17509 132-218).
The target of assay [8] is ALX3 (Homo sapiens, UniProt O95076 139-225, N203Q).
Assay [9] addresses ALX3 (Homo sapiens, UniProt O95076 139-225).
Assay [10] deals with ALX3 (Homo sapiens, UniProt O95076 139-225, N203S).
The target of assay [11] is T5, PAX4 (Homo sapiens, UniProt O43316 9-242, F177Y).
T5 sequence: T1 sequence with F169Y

The target in assay [12] is T6, SIX6 (Homo sapiens, UniProt O95475 114-200, L167M).
T6 sequence: T3 sequence with P52T, L54M

Assay [13] deals with T7, PAX4 (Homo sapiens, UniProt O43316 9-242, R227W).
T7 sequence: T1 sequence with R219W

For the next assay, the target named is T8, NKX2-4 (Homo sapiens, UniProt Q9H2Z4 175-261).
T8 sequence: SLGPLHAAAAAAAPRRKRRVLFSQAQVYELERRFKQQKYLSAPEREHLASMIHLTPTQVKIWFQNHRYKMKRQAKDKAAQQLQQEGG

ALX3 (Homo sapiens, UniProt O95076 139-225, N203Q), sequence (O95076 139-225 N203Q): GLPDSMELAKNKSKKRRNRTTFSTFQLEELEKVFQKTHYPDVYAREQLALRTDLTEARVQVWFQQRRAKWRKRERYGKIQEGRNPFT
ALX3 (Homo sapiens, UniProt O95076 139-225, N203S), sequence (O95076 139-225 N203S): as the sequence (O95076 139-225 N203Q) above, with Q65S counted along it
ALX3 (Homo sapiens, UniProt O95076 139-225), sequence (O95076 139-225): as the sequence (O95076 139-225 N203Q) above, with Q65N counted along it
HOXA4, sequence (Q00056 201-287 R217L): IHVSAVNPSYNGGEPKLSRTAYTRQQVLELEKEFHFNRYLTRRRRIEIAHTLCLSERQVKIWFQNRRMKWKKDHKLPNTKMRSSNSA
HOXA2 (Homo sapiens, UniProt O43364 129-215, R185T), sequence (O43364 129-215 R185T): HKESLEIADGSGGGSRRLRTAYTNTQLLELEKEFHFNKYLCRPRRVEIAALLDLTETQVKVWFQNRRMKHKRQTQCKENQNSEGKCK
HOXB6 (Homo sapiens, UniProt P17509 132-218, K202E), sequence (P17509 132-218 K202E): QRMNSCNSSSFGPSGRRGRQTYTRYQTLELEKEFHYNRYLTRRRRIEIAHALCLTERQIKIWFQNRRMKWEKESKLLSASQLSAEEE
MSX2, sequence (P35548 130-214 R199I): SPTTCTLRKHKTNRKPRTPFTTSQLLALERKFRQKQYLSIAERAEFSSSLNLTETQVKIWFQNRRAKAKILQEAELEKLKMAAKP
HOXB6 (Homo sapiens, UniProt P17509 132-218), sequence (P17509 132-218): as the sequence (P17509 132-218 K202E) above, with E71K counted along it
HOXA2 (Homo sapiens, UniProt O43364 129-215, R185K), sequence (O43364 129-215 R185K): as the sequence (O43364 129-215 R185T) above, with T57K counted along it

As for AATCGTAT, the binding signal with PAX4 [1] is 10.8 upbm affinity estimate (log intensity, higher = more binding, comparable within an allelic series); in the assay with PAX4 [2], 10.3 upbm affinity estimate (log intensity, higher = more binding, comparable within an allelic series).

With CCCCTATC, in the assay with SIX6 [3], the binding signal was 9.29 upbm affinity estimate (log intensity, higher = more binding, comparable within an allelic series).

For the sequence CGCGGATC, in the assay with SIX6 [3], the binding signal was 9.18 upbm affinity estimate (log intensity, higher = more binding, comparable within an allelic series).

Take CTAATCAC: the binding signal in the assay with VENTX is 11.7 upbm affinity estimate (log intensity, higher = more binding, comparable within an allelic series); in the assay with HOXA2 [4], 12.7 upbm affinity estimate (log intensity, higher = more binding, comparable within an allelic series); in the assay with MSX2 it was 11.1 upbm affinity estimate (log intensity, higher = more binding, comparable within an allelic series); in the assay with HOXA2 [5], 13.3 upbm affinity estimate (log intensity, higher = more binding, comparable within an allelic series).

For AATCGATT, the binding signal with VENTX is 10.7 upbm affinity estimate (log intensity, higher = more binding, comparable within an allelic series); in the assay with HOXB6 [6], 9.7 upbm affinity estimate (log intensity, higher = more binding, comparable within an allelic series); in the assay with HOXA4 it was 12 upbm affinity estimate (log intensity, higher = more binding, comparable within an allelic series); in the assay with HOXB6 [7], 11 upbm affinity estimate (log intensity, higher = more binding, comparable within an allelic series).

CGGATCGC: in the assay with SIX6 [3], the binding signal was 9.17 upbm affinity estimate (log intensity, higher = more binding, comparable within an allelic series).

For the sequence CCGATACG, the binding signal with SIX6 [3] is 9.12 upbm affinity estimate (log intensity, higher = more binding, comparable within an allelic series).

Take CGATACCG: in the assay with SIX6 [3], the binding signal was 9.14 upbm affinity estimate (log intensity, higher = more binding, comparable within an allelic series).

Take GGGATCCA: in the assay with SIX6 [3], the binding signal was 9.27 upbm affinity estimate (log intensity, higher = more binding, comparable within an allelic series).

Turning to CCGGTATC, in the assay with SIX6 [3], the binding signal was 9.21 upbm affinity estimate (log intensity, higher = more binding, comparable within an allelic series).

With CGTGTAAA, the binding signal in the assay with PAX4 [1] is 10.4 upbm affinity estimate (log intensity, higher = more binding, comparable within an allelic series).

In the case of CGATACGC, the binding signal with SIX6 [3] was 9.24 upbm affinity estimate (log intensity, higher = more binding, comparable within an allelic series).

With AAATGGGT, the binding signal with VENTX was 10.2 upbm affinity estimate (log intensity, higher = more binding, comparable within an allelic series); in the assay with ALX3 [8], 8.27 upbm affinity estimate (log intensity, higher = more binding, comparable within an allelic series); with ALX3 [9], 9.3 upbm affinity estimate (log intensity, higher = more binding, comparable within an allelic series); with ALX3 [10], 8.31 upbm affinity estimate (log intensity, higher = more binding, comparable within an allelic series).

For the sequence ATCGATCG, the binding signal with PAX4 [1] is 10.5 upbm affinity estimate (log intensity, higher = more binding, comparable within an allelic series); in the assay with PAX4 [2] it was 10 upbm affinity estimate (log intensity, higher = more binding, comparable within an allelic series); in the assay with PAX4 [11], 10.1 upbm affinity estimate (log intensity, higher = more binding, comparable within an allelic series).

With CCGATTTA, the binding signal in the assay with VENTX was 9.97 upbm affinity estimate (log intensity, higher = more binding, comparable within an allelic series).

For TAGTCACA, the binding signal in the assay with PAX4 [1] is 10.1 upbm affinity estimate (log intensity, higher = more binding, comparable within an allelic series).

ACCGATCA: the binding signal with VENTX was 9.96 upbm affinity estimate (log intensity, higher = more binding, comparable within an allelic series).

Consider GTCGATTA, for which the binding signal with VENTX is 10.9 upbm affinity estimate (log intensity, higher = more binding, comparable within an allelic series).

For the sequence ACGATCCG, the binding signal is 9.21 upbm affinity estimate (log intensity, higher = more binding, comparable within an allelic series) with SIX6 [3] and 9.98 upbm affinity estimate (log intensity, higher = more binding, comparable within an allelic series) with SIX6 [12].

In the case of CCGATACC, the binding signal with SIX6 [3] was 9.05 upbm affinity estimate (log intensity, higher = more binding, comparable within an allelic series); with SIX6 [12], 10 upbm affinity estimate (log intensity, higher = more binding, comparable within an allelic series).

TCTTATCA: the binding signal in the assay with PAX4 [1] was 10.6 upbm affinity estimate (log intensity, higher = more binding, comparable within an allelic series); in the assay with ALX3 [8], 8.33 upbm affinity estimate (log intensity, higher = more binding, comparable within an allelic series); with ALX3 [9], 9.29 upbm affinity estimate (log intensity, higher = more binding, comparable within an allelic series); in the assay with ALX3 [10] it was 8.36 upbm affinity estimate (log intensity, higher = more binding, comparable within an allelic series).

With CCTGGATC, the binding signal with SIX6 [3] is 9.18 upbm affinity estimate (log intensity, higher = more binding, comparable within an allelic series).

With GAATTGAA, the binding signal with PAX4 [1] is 10.6 upbm affinity estimate (log intensity, higher = more binding, comparable within an allelic series); with PAX4 [2], 10.1 upbm affinity estimate (log intensity, higher = more binding, comparable within an allelic series); in the assay with PAX4 [13] it was 10.1 upbm affinity estimate (log intensity, higher = more binding, comparable within an allelic series).

AGGGGTCA: in the assay with NKX2-4, the binding signal is 11.2 upbm affinity estimate (log intensity, higher = more binding, comparable within an allelic series).

In the case of CGTATCAG, the binding signal in the assay with SIX6 [12] was 10.2 upbm affinity estimate (log intensity, higher = more binding, comparable within an allelic series).

Consider GTATCGAC, for which, in the assay with SIX6 [12], the binding signal is 9.96 upbm affinity estimate (log intensity, higher = more binding, comparable within an allelic series).

Regarding GGGGTATA, the binding signal with SIX6 [12] was 10.7 upbm affinity estimate (log intensity, higher = more binding, comparable within an allelic series).

With GGTATCGA, the binding signal with SIX6 [12] was 10.4 upbm affinity estimate (log intensity, higher = more binding, comparable within an allelic series).

For the sequence CGTATCGC, the binding signal in the assay with SIX6 [12] is 10 upbm affinity estimate (log intensity, higher = more binding, comparable within an allelic series).

Consider AGGTATAT, for which the binding signal with SIX6 [12] was 10.8 upbm affinity estimate (log intensity, higher = more binding, comparable within an allelic series).

Consider CCAATCAG, for which the binding signal was 10.5 upbm affinity estimate (log intensity, higher = more binding, comparable within an allelic series) in the assay with PAX4 [1]; 9.65 upbm affinity estimate (log intensity, higher = more binding, comparable within an allelic series) with PAX4 [2]; 9.83 upbm affinity estimate (log intensity, higher = more binding, comparable within an allelic series) in the assay with PAX4 [11]; 9.74 upbm affinity estimate (log intensity, higher = more binding, comparable within an allelic series) in the assay with PAX4 [13].

These data come from publication PMC11006913.
